Measurements reported in the supplement of paper PMC11732987, “Enantioselective OTUD7B fragment discovery through chemoproteomics screening and high-throughput optimisation” (Communications Chemistry, 2025).

Legend:
Assay in all cases: log2 ratio of Biotin-Ahx-Ub-VS probe labelling (fragment/DMSO); higher = less target engagement (more negative = stronger competition), active = hit call of the paper (q ≤ 0.05, log2 ratio ≤ -1)
Conditions in all cases: compound concentration: 200 uM; treatment time: 3 h
USP34 = USP34 (UniProt Q70CQ2)
Method in brief: (§1)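 Labelled DUBs from HEK293T lysate were NeutrAvidin-enriched, digested with LysC and trypsin, and run by diaPASEF LC-MS/MS. Before that, each 495 µg sample in Tris/CHAPS/IGEPAL buffer with protease inhibitors was treated in triplicate with fragment at 200 µM or vehicle for 3 h, then with Biotin-Ahx-Ub-VS at 0.5 µM final for 1 h. Values are average log2 ratios of fragment over vehicle by unpaired t-test, based on global-median-normalised Spectronaut label-free quantities from proteins with ≥2 unique peptides.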

USP36 = molecular target: T1, USP36 (UniProt Q9P275)
T1 sequence (whole entry): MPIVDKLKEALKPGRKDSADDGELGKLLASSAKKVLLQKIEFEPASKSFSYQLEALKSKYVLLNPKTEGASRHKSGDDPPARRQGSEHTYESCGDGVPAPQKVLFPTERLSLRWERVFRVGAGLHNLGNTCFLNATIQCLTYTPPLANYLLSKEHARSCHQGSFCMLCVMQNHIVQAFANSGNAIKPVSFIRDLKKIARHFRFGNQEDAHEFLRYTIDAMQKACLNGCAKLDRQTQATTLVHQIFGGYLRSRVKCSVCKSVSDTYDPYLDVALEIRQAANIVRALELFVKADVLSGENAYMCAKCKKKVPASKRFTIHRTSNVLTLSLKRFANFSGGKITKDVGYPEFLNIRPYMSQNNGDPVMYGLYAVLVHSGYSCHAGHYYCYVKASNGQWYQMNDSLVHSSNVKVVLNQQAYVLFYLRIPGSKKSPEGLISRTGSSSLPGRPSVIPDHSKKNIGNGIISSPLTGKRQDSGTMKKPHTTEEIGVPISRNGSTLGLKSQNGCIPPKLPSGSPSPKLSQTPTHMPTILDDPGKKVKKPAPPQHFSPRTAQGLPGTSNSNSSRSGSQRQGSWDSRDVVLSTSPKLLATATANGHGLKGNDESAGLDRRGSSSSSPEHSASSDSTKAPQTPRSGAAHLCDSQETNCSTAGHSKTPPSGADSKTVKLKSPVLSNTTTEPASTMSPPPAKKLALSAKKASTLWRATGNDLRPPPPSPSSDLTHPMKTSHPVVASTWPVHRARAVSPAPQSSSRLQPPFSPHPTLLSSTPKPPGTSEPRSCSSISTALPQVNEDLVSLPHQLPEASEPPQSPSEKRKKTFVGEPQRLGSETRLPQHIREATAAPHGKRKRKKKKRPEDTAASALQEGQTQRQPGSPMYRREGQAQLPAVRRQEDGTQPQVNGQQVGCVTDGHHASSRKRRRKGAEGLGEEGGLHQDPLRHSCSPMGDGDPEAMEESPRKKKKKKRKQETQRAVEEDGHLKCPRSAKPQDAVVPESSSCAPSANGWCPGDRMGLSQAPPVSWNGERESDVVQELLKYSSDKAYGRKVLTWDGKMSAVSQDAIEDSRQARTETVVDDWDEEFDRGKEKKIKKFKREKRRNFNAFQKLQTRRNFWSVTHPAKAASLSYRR
Method in brief: as §1

USP38 = molecular target: T2, USP38 (UniProt Q8NB14)
T2 sequence (whole entry): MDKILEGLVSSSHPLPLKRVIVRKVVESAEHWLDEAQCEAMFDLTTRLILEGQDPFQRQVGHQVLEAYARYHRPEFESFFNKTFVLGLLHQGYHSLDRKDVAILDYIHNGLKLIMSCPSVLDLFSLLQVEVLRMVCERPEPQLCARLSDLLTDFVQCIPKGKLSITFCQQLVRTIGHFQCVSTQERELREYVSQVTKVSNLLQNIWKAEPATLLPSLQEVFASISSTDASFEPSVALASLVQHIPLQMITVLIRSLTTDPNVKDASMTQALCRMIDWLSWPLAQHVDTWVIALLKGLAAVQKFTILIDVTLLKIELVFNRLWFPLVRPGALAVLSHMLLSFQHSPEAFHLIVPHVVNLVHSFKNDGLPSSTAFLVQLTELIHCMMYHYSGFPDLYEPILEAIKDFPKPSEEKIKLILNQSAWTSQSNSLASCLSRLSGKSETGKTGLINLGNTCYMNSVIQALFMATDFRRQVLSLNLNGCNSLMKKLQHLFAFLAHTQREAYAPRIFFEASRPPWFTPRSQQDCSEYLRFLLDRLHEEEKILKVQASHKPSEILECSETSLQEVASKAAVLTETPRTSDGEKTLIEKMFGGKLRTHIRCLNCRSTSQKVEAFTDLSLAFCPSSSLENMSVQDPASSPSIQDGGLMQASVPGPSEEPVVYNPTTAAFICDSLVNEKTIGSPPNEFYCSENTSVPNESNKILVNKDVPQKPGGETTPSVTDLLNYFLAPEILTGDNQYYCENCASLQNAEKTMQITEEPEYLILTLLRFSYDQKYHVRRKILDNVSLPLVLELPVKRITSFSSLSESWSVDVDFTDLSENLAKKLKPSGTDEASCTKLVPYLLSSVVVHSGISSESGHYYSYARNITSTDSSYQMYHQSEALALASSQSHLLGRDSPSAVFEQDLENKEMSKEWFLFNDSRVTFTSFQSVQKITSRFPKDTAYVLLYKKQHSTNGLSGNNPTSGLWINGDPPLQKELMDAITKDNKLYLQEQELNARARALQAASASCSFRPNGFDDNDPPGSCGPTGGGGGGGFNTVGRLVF
Method in brief: as §1

USP39 = molecular target: T3, USP39 (UniProt Q53GS9)
T3 sequence (whole entry): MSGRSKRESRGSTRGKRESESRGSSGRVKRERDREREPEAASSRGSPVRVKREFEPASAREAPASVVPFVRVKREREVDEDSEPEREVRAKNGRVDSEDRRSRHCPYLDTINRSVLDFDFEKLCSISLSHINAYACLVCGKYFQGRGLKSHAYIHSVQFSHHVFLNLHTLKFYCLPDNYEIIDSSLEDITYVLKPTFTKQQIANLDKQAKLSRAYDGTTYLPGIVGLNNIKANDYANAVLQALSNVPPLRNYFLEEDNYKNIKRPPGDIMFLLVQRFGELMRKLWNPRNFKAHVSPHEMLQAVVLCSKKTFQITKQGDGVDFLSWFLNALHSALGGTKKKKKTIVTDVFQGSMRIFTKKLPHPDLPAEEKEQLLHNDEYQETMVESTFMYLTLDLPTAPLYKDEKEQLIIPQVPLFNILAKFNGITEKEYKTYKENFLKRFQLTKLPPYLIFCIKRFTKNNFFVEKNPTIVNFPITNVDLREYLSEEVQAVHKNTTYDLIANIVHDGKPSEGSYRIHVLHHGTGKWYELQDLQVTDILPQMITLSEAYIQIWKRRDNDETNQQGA
Method in brief: as §1

USP4 = molecular target: T4, USP4 (UniProt Q13107)
T4 sequence (whole entry): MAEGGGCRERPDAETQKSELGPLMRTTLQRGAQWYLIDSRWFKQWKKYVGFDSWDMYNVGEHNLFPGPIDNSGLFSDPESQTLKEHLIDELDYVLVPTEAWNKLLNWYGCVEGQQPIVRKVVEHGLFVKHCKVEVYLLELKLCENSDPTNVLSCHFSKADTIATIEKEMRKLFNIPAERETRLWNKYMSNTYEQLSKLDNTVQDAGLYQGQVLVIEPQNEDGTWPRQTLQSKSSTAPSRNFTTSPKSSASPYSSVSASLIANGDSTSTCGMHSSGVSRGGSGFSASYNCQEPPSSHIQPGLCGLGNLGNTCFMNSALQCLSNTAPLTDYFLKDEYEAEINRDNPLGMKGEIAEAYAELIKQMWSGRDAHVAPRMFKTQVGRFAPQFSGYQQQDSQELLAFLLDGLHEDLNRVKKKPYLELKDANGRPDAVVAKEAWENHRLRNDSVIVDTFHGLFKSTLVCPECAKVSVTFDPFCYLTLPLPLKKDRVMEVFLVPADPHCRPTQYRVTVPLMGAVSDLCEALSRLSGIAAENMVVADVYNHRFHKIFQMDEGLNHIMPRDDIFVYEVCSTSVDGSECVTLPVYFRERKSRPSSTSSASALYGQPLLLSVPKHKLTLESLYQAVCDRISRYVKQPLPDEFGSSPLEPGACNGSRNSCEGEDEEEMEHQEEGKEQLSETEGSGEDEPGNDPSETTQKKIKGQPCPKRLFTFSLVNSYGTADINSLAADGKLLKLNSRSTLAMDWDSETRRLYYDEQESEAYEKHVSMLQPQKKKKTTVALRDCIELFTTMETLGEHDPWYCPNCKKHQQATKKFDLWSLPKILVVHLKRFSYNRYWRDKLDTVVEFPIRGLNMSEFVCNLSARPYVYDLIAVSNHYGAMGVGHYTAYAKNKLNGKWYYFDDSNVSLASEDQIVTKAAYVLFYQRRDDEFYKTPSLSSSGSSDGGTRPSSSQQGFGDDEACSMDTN
Method in brief: as §1

Measured: log2 ratio of Biotin-Ahx-Ub-VS probe labelling

USP34, sequence (Q70CQ2 whole entry, the tested form may be a part): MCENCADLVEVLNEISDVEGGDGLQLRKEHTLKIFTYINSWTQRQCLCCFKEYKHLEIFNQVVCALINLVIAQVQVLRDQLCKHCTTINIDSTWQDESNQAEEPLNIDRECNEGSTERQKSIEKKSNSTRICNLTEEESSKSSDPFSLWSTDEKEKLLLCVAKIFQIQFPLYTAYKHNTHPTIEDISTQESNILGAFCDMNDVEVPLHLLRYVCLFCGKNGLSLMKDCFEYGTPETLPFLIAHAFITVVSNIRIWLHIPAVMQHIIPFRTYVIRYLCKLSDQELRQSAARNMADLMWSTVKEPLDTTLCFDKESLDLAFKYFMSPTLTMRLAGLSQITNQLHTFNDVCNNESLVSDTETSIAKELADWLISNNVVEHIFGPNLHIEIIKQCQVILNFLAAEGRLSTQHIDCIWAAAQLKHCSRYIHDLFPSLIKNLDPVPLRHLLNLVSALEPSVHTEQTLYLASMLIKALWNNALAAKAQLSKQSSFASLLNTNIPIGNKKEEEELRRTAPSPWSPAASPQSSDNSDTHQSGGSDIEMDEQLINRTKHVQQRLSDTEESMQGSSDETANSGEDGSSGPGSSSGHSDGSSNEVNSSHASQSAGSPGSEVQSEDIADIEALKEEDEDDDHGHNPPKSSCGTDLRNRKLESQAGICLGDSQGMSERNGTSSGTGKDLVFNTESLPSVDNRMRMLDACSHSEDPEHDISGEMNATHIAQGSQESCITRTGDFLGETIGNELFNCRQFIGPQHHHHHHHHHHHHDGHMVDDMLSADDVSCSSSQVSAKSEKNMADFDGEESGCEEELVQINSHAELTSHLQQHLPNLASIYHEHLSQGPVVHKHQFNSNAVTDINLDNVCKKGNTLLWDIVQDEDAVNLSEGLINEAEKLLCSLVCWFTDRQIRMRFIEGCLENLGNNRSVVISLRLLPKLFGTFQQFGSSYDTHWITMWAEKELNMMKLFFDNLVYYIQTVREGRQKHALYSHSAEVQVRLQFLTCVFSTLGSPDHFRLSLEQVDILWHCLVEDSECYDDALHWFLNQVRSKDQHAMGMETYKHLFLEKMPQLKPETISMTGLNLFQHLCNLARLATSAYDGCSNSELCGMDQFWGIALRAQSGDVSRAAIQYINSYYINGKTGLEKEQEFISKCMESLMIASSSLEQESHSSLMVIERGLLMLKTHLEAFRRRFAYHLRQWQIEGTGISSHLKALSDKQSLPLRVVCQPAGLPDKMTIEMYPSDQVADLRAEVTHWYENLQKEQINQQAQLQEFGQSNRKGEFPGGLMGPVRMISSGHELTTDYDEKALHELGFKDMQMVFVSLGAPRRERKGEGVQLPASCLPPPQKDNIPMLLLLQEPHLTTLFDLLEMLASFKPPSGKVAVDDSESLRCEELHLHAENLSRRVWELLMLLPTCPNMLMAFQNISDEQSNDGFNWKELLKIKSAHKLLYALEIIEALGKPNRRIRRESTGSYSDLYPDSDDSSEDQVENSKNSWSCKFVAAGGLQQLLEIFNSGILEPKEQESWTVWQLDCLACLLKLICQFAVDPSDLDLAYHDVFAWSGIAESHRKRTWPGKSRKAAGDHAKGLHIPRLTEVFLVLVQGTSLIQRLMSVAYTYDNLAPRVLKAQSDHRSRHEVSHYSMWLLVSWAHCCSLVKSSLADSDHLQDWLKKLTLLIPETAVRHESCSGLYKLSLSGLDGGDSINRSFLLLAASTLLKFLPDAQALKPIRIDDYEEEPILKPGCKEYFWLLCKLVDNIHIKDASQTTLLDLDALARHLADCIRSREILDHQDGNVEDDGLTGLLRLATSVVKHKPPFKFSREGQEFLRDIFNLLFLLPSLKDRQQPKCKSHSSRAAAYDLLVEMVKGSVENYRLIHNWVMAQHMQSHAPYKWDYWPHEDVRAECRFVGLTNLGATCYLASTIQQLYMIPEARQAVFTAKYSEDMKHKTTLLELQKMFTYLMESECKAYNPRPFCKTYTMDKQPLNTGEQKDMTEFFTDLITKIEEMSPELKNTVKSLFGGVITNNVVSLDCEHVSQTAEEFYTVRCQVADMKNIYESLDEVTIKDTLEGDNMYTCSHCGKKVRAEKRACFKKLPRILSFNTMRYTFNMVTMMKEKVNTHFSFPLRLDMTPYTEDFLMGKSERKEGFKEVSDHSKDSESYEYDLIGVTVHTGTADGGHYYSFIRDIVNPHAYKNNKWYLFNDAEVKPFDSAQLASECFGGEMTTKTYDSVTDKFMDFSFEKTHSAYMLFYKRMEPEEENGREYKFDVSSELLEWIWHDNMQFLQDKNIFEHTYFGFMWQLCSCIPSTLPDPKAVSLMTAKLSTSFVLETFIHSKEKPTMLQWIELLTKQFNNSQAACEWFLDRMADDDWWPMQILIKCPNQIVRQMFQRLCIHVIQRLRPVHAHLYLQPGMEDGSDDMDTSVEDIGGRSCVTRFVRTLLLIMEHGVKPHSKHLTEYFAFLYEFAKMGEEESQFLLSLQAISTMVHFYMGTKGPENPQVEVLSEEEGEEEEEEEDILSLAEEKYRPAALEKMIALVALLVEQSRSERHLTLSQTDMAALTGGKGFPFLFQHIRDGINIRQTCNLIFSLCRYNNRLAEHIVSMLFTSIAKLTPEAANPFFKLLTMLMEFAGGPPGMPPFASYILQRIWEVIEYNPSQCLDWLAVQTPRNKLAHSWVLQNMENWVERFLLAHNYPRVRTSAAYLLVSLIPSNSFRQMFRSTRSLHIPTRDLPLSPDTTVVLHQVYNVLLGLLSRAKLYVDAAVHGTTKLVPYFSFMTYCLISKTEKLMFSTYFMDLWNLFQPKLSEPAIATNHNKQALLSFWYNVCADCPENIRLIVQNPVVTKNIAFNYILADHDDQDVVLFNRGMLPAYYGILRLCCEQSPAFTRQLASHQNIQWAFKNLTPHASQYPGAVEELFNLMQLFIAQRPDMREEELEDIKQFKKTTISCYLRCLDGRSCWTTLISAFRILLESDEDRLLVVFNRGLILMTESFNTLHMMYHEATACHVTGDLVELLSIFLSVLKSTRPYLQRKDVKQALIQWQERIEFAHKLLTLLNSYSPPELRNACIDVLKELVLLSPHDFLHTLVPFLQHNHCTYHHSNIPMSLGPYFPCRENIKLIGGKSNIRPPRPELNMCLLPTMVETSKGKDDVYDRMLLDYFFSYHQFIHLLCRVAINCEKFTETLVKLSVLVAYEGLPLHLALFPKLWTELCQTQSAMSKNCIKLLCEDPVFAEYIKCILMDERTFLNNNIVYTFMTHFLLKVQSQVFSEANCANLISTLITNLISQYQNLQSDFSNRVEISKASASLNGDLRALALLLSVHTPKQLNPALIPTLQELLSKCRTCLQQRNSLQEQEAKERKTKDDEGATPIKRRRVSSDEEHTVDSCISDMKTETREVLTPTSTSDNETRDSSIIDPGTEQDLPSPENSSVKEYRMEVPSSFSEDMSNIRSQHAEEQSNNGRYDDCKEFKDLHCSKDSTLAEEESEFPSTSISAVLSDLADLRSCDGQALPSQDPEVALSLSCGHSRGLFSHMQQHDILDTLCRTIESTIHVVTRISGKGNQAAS

O=C(CCl)N1CCC(O)(Cc2ccc(F)cc2)C1 (stereo not given)
inactive: USP34 -0.0775 | USP36 0.229 | USP38 0.29 | USP39 0.427 | USP4 -0.138
